# Compounds without any hit were thinned out: in the full panel of roughly 83,000, 20% have a hit.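 Compound tested at a single concentration for 48 hours in 96-well plates; a percent growth value below 10 was scored as active.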 Unmarked numbers belong to inactive results. Active and inactive are the calls of the source.
# System: MDA-MB-468 breast
# Assay: NCI-60 one-dose screen, 48 h (100 = growth as untreated, 0 = no growth, -100 = all killed)
# Conditions: 10 µM unless noted
row,SMILES,growth
1,O=C(Nc1ccc(S(=O)(=O)NC2CCCCCC2)cc1)C(c1ccccc1)S(=O)(=O)c1ccc(F)cc1 (stereo unspecified),-14.5% (active)
2,Cc1ccc(-c2cc(-c3cccc4ccccc34)n3c(n2)nc2ccccc23)cc1,70.4%
3,Cn1cc(C(=O)c2nc(-c3c[nH]c4ccc(Br)cc34)no2)c2cc(Br)ccc21,66.1%
4,COc1cc2nc(Cl)nc(Nc3cccc(C(=O)/C=C/c4ccc(Cl)cc4)c3)c2cc1OC,63.8%
5,Oc1ccc(C2c3ccccc3Oc3ccccc32)c2cccnc12,9.14% (active)
6,c1coc(CSc2ncnc3nc[nH]c23)c1,96%

# Reference: PubChem BioAssay (NCI)
